The sample as a whole holds a higher share of hits than the screen did.
Tg IFNy HTS: T. gondii growth inhibition with IFN-gamma, primary screen, cell-based; activity change, negative = inhibition, % (concentration not given with the values); hit rate 3.8% among 69,000; Toxoplasma gondii growth in IFN-gamma-treated host cells; hits give low values; in the data active = activity change below about -70%, passing the limit was not always enough;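 note: host cells are HeLa cells infected with Toxoplasma gondii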
A number is an active result; . = inactive.

SMILES	Tg IFNy HTS
CCCN1CC2(C1)CN(C(=O)CN1CCOCC1)[C@H](CO)c1c2c2ccc(OC)cc2n1C	.
CC(=O)C1(O)Cc2c(O)c3c(c(O)c2C(OC2CC(N)C(O)C(C)O2)C1)C(=O)c1c(O)cccc1C3=O (centres undefined)	-79
Cc1ccc(OCC(=O)NCCc2sc(-c3ccc(Cl)cc3)nc2C)cc1	-76
COCCC(=O)N1CCC(c2nc3ccccc3cc2NC(C)=O)CC1	.
COCc1cncc2c1CCN(C(=O)c1ccncc1)C2	-98
O=C(CN1CCC(c2ccccc2)CC1)Nc1cnn(Cc2cccc(F)c2)c1	.
c1cc2c(cc1-n1cnnc1)N1CCN=C1S2	.
CN(C)c1ccc(CN2CCC(c3nc4ccc(-c5cccnc5)cn4n3)CC2)cc1	.
O=c1nc(Nc2ccc(OC(F)(F)F)cc2)c2ccccc2o1	.
O=C(NCC(c1cccnc1)c1c[nH]c2ccccc12)Nc1cccc(Br)c1 (centres undefined)	.
C[C@]12CC[C@@H]3c4cc(O)c(O)cc4CC[C@H]3[C@@H]1CC[C@@H]2O	.
CC(C)(C)c1nc(SCc2nc(-c3cccc(-n4cccc4)c3)no2)n[nH]1	-81
CC(NC(=O)c1cccnc1)C(=O)O (centres undefined)	.
COc1ccc(NC(=O)c2c(O)c3cccnc3n(-c3cccc(F)c3)c2=O)cc1Cl	.
Cn1ccc2cc(S(=O)(=O)N3CCCC(C(=O)NCc4cccnc4)C3)ccc21 (centres undefined)	.
C=CCN(C(=O)Cc1cc(F)ccc1C)C1(C)CCS(=O)(=O)C1 (centres undefined)	.
CC(C)(C)C(=O)N1CCN(C2c3ccccc3-c3ccccc32)CC1	-94.4
O=C(C(Cc1ccc(F)cc1)c1ccccc1)N1CCCCC1CN1CCOCC1 (centres undefined)	.
C[C@@H]1CN([C@H](C)CO)C(=O)c2ccccc2-c2ccccc2CO[C@@H]1CN(C)C(=O)[C@H]1CCCN1C	.
CC(C)(NC(=O)c1cccs1)C(=O)N1CCCC1c1ccccn1 (centres undefined)	.
COC(=O)[C@@H]1C[C@@H](N(C)C)CN1C(=O)c1ccncc1Cl	.
CSc1nc(N)nc(-c2ccccn2)n1	.
O=C(OCc1ccccc1)c1ccccc1	.
CCOc1cccc(C2c3[nH]c4ccccc4c3CCN2C(=O)c2ccc(Br)cc2)c1 (centres undefined)	-97.8
Cc1ccc(N2CCCC2=O)cc1S(=O)(=O)Nc1ccc2c(c1)CC(=O)N2	.
SMILES	Tg IFNy HTS
CCOc1ccc(-c2nc(CN3CCN(C(=O)Nc4ccc(C)c(Cl)c4)CC3)c(C)o2)cc1	.
C=CCOCc1cncc2c1CCN(C(=O)c1ccncc1)C2	.
CC(O)(C(=O)Nc1ccc(S(=O)(=O)c2ccccc2)cc1)C(F)(F)F (centres undefined)	.
O=C1NCC2=C1C(c1ccccc1)Nc1ccccc1N2 (centres undefined)	.
CNC(=O)c1cc(Oc2ccc(NC(=O)Nc3ccc(Cl)c(C(F)(F)F)c3)c(F)c2)ccn1	-81
CCC(C)NC(=O)N1CCCn2cnc(CO)c2C1 (centres undefined)	.
O=C(NCCc1c[nH]c2ccccc12)C1CCCN1c1nnc(N2CCCC2=O)s1 (centres undefined)	.
COCc1c(C(=O)N2CCCC3(CN(C)C(=O)O3)C2)noc1C (centres undefined)	.
c1ccc2sc(CCc3nc4ccccc4s3)nc2c1	.
Cc1ccc(-c2ccc(C3[C@H]4CNC[C@@H]3N4Cc3ccc(F)cc3)cc2)cc1 (some centres undefined)	.
COc1ccc(SCC(O)CNCc2ccc(Cl)cc2)cc1 (centres undefined)	-80
Cc1ccc(S(=O)(=O)N2CCC[C@@H]2C(=O)NCCc2csc(C)n2)cc1	.
CC(C)C(=O)c1cc(-c2ccn(CC3CC3)n2)n2ccccc12	.
O=C(NC(=S)Nc1ccc(S(=O)(=O)N2CCOCC2)cc1)c1cccs1	.
Cc1ccc(S(=O)(=O)N(C)C[C@H]2OCCCC[C@H](C)Oc3ccc(NC(=O)c4ccncc4)cc3C(=O)N([C@@H](C)CO)C[C@H]2C)cc1	.
C[C@H]1CN([C@@H](C)CO)C(=O)c2c(c3ccccc3n2C)-c2ccccc2CO[C@H]1CN(C)S(=O)(=O)c1ccc([N+](=O)[O-])cc1	.
CCC(=O)N1CCCC(c2cnc(Nc3nccs3)cn2)C1 (centres undefined)	.
COc1ccc(-c2cc(-c3ccccc3)c(C)c(-c3ccccc3)n2)cc1	.
N#CC(C#N)=C(N)/C(C#N)=C/c1cc(O)c(O)c(O)c1	.
CO[C@H]1CC(O[C@@H]2/C(C)=C/C[C@@H]3C[C@@H](C[C@]4(CC[C@H](C)[C@@H](C5CCCCC5)O4)O3)OC(=O)[C@@H]3C=C(C)/C(=N/O)[C@H]4OC/C(=C\C=C\[C@@H]2C)[C@]43O)O[C@@H](C)C1O (some centres undefined)	-79.6
CN1CC[C@@]2(C(=O)N3CCCC3)CCN(S(=O)(=O)c3cccc(F)c3)CC[C@H]12	.
C=CCOC1C2CCC1N(C(=O)c1nn(C)c3ccccc13)CCO2 (centres undefined)	.
COc1ccc2[nH]c3c(c2c1)CCNC31C(=O)N(C)c2ccccc21 (centres undefined)	.
Oc1ccc(COCc2ccccc2)c2cccnc12	-96
CC(C)c1nnsc1CNC1CCC2(CCNCC2)CC1	.
SMILES	Tg IFNy HTS
O=C(c1cc2c(c(-c3cccc(-c4ccc(F)cc4)c3)n1)[C@@H](CCO)N(C(=O)c1ccc3c(c1)OCO3)C2)N1CCOCC1	.
C=CCNC(=O)C1(Cc2ccc(-c3ccccc3F)cc2)CCCNC1 (centres undefined)	.
Clc1ccccc1CSc1nc(NCc2ccccc2)c2ccccc2n1	.
COc1ccccc1/C=C/c1nn2c(COc3ccc(F)cc3)nnc2s1	-90.6
CCN1c2cc(C)ccc2-n2cccc2C12CCN(C(=O)Nc1ccccc1OC)CC2	-88.2
O=C(Nc1ccc2c(c1)OCCO2)c1nc(Nc2ccccc2)c2ccccc2n1	.
CN1c2cc(F)ccc2C(=O)NC12CCN(C(=O)Nc1ccc3c(c1)OCCO3)CC2	.
CCCCCCCCCCOc1cc2c(=O)c(C(=O)OCC)c[nH]c2cc1OCC	.
O=C(Cn1ncc2c(N3CCCC3)ncnc21)Nc1ccccc1F	.
Cn1c2c(c3cc(-c4cccc5c4CCNC5)ccc31)CCCC2=O	-81.1
COc1cccc(CNC(=O)c2nnn(Cc3nc(-c4ccc(C)cc4)oc3C)c2C)c1	-96
CN(C(=O)c1c(O)c2ccccc2n(C)c1=O)c1ccccc1	.
C/C=C/c1ccc([C@H]2[C@@H](CN(C)C(=O)CC3CC3)N(C(=O)C3CC3)[C@H]2CO)cc1	.
Nc1ccc2[nH]ncc2c1	.
COCCN1CCn2c(CNC(=O)c3cccn3C)cnc2C1	.
Cc1ccc(-c2nnc(-c3nc(NCCCN4CCCC4=O)c4ccccc4n3)o2)cc1	.
COc1ccc(-c2nc(Cn3ccn4nc(-c5ccccc5)cc4c3=O)c(C)o2)cc1	.
CCCc1nc(C)cc(-c2ccccc2CO)n1	.
